Source: PubChem BioAssay AID652126 (The Scripps Research Institute Molecular Screening Center, 2013)
Screen size: about 370,000 compounds; about 3,700 (1%) were called active.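 Rule for the calls: active = activation above the mean over all tested compounds plus 3 SD (cut at about 0.9% in these data); inactive = the rest.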 The entries come from a sample that favours actives as a whole.

tested on: Nuclear hormone receptor DAF-12 (Strongyloides stercoralis); test: ssDAF-12 driven luciferase reporter activation – cell-based, luminescence, HEK293, GRIP1 co-expression, lit1-tk-luc, primary screen (AID 652126); details: HEK293 ssDAF-12/GRIP1 lit1-tk-luc reporter, at 6.8 µM, active compounds read high, % of 3 µM dafachronic acid response;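 note: 0% = DMSO-only wells and 100% = 3 µM delta7-dafachronic acid wells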

activation, inactive:
Cc1c(C)c(C)c(S(=O)(=O)NCCc2ccccn2)c(C)c1C 0.14%
O=C(NCc1cccs1)C1CCCN(S(=O)(=O)c2ccc([N+](=O)[O-])cc2)C1 (stereo unspecified) -1.79%
CCCC(NC(=O)c1ccco1)c1nc2ccccc2[nH]1 (stereo unspecified) -0.66%
Cc1ccc(SCCC(=O)NCc2ccccn2)cc1 -1.21%
O=C(c1cc(COc2ccc(F)cc2F)on1)N1CCOCC1 0.37%
Cc1ccccc1CS(=O)(=O)Cc1ccc(C(=O)Nc2ccc(Cl)cc2)o1 -2.4%
CCOC(=O)N1CCN(C(=O)C[C@@H]2C(=O)N(CCc3ccc(Cl)cc3)C3=CCCC[C@]32C(=O)OCC)CC1 -1.59%
O=C(CN(C(=O)CCC(=O)Nc1nccs1)c1ccc(F)cc1)NCc1ccc2c(c1)OCO2 -0.97%
O=C(OC12CCCN(C1)/C(=C/c1ccccc1)C2)c1ccco1 (stereo unspecified) -0.69%
CCC(c1ccc(NC(=O)OC(C)(C)C)cc1)c1cc(OC)cc(OC)c1 (stereo unspecified) -1.95%
CC(C)CNc1cccc2c1S(=O)(=O)N(Cc1cn(Cc3ccccc3C(F)(F)F)nn1)Cc1ccccc1O2 -0.93%
CCCC[C@H]1C2CC(OC(=O)NCc3ccccc3)C(C2)[C@H]2CCCCN21 (stereo partly specified) -1.06%
COc1cc(/C=C/C(=O)n2cnc3ccccc32)cc(OC)c1OC -2.15%
O=C(Nc1ccccc1)N1CCN(Cc2nc3ccccc3c(=O)[nH]2)CC1 -0.67%
O=S1(=O)c2ccc(Br)cc2OC[C@@H](Cc2ccccc2)N1Cc1cn(Cc2ccco2)nn1 -1.35%
CCOC(=O)c1cccc(NC(=O)CN(C)S(=O)(=O)c2ccc(-c3cocn3)s2)c1 0.72%
Cc1cc(C)nc(NC(=S)N2CCN(c3ccc(C(F)(F)F)cn3)CC2)c1 -1.63%
C[C@@H]1CN([C@@H](C)CO)C(=O)c2cccc(NC(=O)Nc3cccc4ccccc34)c2O[C@H]1CN(C)S(=O)(=O)c1ccccc1F -2.39%
COc1ccc(CC(=O)NCc2nnc(SCC(=O)Nc3ncc(C)s3)n2C)cc1 -1.52%
COC(=O)c1cccc(Cn2ccc3ccc(-c4ccc5ccn(C(=O)c6ccccc6C)c5c4)cc32)c1 0.19%

activation, active:
O=C(Nc1ccc(Cl)cc1)C1c2cccc[n+]2CC(=O)N1Cc1ccc2c(c1)OCO2 (stereo unspecified) 2.86%
O=C(O)C1CCN(c2ccc([N+](=O)[O-])cc2[N+](=O)[O-])CC1 1.84%
COc1ccc(NC(=O)C(c2ccncc2)n2c(=O)c(-c3cc4ccccc4[nH]3)nc3ccccc32)cc1 (stereo unspecified) 1.22%
COc1cccc(CNC(=O)C2CCCN(c3nc4ccccc4o3)C2)c1OC (stereo unspecified) 1.04%
Oc1cccc2ccc(/C=C/c3ccc(Br)s3)nc12 1.49%
CCOC(=O)c1c(N)sc2c1CCCC2=O 1.3%
